About 8,800 targets were measured; listed, in parts, are those with a hit and a random draw of the rest. About 0.5% of all pairs of compound and target were hits.
Assays:
Assay in all cases: log2 fold change, soluble protein after heating vs DMSO (PISA); higher = thermal stabilisation; K562 lysate, 10 uM; active = over 0.2 and 3.5 SD of the protein, either way, in both replicates (recomputed)
[1] = compound: C=CC(=O)N1CCC[C@@H](n2nc(-c3ccc(Oc4ccccc4)cc3)c3c(N)ncnc32)C1 [ibrutinib]
Outline: (§1)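 Following dounce homogenisation of K562 pellets in PBS pH 7.4 with 1 mM MgCl2, crude extract at 1 mg/mL protein was incubated for 30 min with 10 μM compound. Aliquots were then heated for 3 min over 48°C-58°C and pooled, NP-40 was added to 0.5% at 4°C, and soluble protein was recovered as the supernatant at 21,000xg for 90 min. Channel-sum-equalised TMTpro 16plex LC-MS/MS quantified this protein. Each value, from duplicates, is a log-two fold change in thermal stability relative to solvent controls.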

[2] = compound: CC(=O)c1cnc2ccc(-c3cc(Cl)c(O)c(Cl)c3)nc2c1N[C@H]1CC[C@H](CN(C)C)CC1
Outline: as §1

[3] = compound: CC(C)(C)Cn1c(N)nc2ccc(-c3[nH]c(C(C)(C)C)nc3-c3ccc(F)cc3)nc21 [ralimetinib]
Outline: as §1

[4] = compound: CC(C)(O)CC(=O)NCCn1ccc2ncnc(Nc3ccc(Oc4cccc(C(F)(F)F)c4)c(Cl)c3)c21
Outline: as §1

[5] = compound: CC(C)C1=C2N=C(C=C(N2N=C1)NCC3=CC=CC=C3)NCCCCCCN
Outline: as §1

[6] = compound: CC1=C(C(CC(=O)N1)C2=CC=C(C=C2)C(F)(F)F)C(=O)NC3=C(C=C4C(=C3)C=NN4)F
Outline: as §1

[7] = compound: CC1=C(C2=C(C=C1)C(=O)C3=CC=CC=C3N2CCCN)C
Outline: as §1

[8] = compound: CC1=C(C=C(C=C1)NC(=O)C2=CC(=CC=C2)C(C)(C)C#N)NC3=CC4=C(C=C3)N=CN(C4=O)C
Outline: as §1

[9] = compound: CC1=C(C=C(C=C1)NC(=O)C2=CC(=CC=C2)N(C)C)NC(=O)C3=CC=C(C=C3)O
Outline: as §1

[10] = compound: CC1=CC=C(C=C1)SC2=C3C=C(SC3=CN=C2)C(=O)N
Outline: as §1

[11] = compound: CCCS(=O)(=O)Nc1ccc(F)c(C(=O)c2c[nH]c3ncc(-c4ccc(Cl)cc4)cc23)c1F [vemurafenib]
Outline: as §1

[12] = compound: CCCS(=O)(=O)Nc1ccc(F)c(C(=O)c2c[nH]c3ncc(Cl)cc23)c1F
Outline: as §1

[13] = compound: CCN(CCCOc1ccc2c(Nc3cc(CC(=O)Nc4cccc(F)c4)[nH]n3)ncnc2c1)CCOP(=O)(O)O [barasertib]
Outline: as §1

[14] = compound: CC[C@@H]1C(=O)N(C)c2cnc(Nc3ccc(C(=O)NC4CCN(C)CC4)cc3OC)nc2N1C1CCCC1
Outline: as §1

[15] = compound: CC[C@@H]1C(=O)N(C)c2cnc(Nc3ccc(C(=O)N[C@H]4CC[C@H](N5CCN(CC6CC6)CC5)CC4)cc3OC)nc2N1C(C)C [volasertib]
Outline: as §1

[16] = compound: CCn1c(C(=O)N(C2CC2)C2CC2)cc2c3c(ncn3C)c(Nc3cc(C)n(C)n3)nc21
Outline: as §1

[17] = compound: CCn1cc(-c2ccnc3[nH]c(-c4cccc(CN(C)C)c4)cc23)c(-c2ccc(NC(=O)N(C)C)cc2)n1
Outline: as §1

[18] = compound: CN1CCC(CNc2ccc3ncc(-c4cccc(OC(F)(F)F)c4)n3n2)CC1
Outline: as §1

[19] = compound: CN1CCN(CCOc2cc(OC3CCOCC3)c3c(Nc4c(Cl)ccc5c4OCO5)ncnc3c2)CC1 [saracatinib]
Outline: as §1

[20] = compound: CN1CCN(c2nc(C3=C(c4c[nH]c5ccccc45)C(=O)NC3=O)c3ccccc3n2)CC1 [sotrastaurin]
Outline: as §1

Measured: log2 fold change

TJP1 isoform 2 (UniProt Q07157)
Sequence of UniProt Q07157 (Q07157 whole entry, looked up): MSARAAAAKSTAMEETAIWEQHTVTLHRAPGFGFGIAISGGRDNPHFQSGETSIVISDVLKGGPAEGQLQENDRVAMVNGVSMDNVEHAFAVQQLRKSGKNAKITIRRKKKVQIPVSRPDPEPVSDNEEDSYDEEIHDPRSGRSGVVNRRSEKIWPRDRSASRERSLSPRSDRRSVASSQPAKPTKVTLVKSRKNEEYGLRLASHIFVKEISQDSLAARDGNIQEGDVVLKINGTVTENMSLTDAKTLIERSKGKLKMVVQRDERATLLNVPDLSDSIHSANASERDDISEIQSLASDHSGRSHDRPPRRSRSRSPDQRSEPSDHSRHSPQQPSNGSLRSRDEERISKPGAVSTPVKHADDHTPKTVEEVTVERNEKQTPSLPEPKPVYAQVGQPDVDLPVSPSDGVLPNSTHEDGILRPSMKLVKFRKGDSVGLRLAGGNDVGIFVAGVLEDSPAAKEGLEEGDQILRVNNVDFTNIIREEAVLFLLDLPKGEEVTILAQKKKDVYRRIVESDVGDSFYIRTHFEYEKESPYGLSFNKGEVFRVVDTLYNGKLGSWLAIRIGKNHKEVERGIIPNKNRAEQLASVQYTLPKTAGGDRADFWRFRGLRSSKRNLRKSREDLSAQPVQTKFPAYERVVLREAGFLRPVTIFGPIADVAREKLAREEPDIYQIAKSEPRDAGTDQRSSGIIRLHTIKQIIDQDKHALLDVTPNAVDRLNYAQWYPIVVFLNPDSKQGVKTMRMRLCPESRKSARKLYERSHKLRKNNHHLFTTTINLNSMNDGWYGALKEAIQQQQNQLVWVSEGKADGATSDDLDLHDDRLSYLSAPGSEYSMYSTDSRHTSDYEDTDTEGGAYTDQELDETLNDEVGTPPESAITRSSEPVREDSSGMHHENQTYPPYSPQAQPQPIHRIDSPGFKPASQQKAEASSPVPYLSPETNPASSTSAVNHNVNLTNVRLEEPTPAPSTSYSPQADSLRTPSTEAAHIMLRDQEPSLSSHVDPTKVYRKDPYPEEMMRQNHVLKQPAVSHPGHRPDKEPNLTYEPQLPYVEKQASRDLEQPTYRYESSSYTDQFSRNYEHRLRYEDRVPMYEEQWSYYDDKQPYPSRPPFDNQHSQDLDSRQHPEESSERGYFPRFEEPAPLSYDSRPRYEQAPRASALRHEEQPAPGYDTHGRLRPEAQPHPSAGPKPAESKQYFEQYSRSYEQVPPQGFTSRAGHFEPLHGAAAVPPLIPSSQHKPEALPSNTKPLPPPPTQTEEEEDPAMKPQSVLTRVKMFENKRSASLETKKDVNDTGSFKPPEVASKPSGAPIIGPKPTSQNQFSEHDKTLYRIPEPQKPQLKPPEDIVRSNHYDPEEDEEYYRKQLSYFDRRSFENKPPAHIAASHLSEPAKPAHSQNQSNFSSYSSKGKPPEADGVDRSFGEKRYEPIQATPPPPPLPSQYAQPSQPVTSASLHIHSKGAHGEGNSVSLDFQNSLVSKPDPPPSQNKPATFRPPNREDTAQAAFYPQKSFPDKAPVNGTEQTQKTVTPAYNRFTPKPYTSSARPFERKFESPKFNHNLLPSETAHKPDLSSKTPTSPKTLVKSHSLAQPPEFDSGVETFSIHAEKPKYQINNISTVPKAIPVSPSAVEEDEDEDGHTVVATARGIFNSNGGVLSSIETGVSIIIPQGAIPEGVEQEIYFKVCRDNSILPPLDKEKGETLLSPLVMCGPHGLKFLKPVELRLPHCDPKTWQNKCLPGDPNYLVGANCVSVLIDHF
inactive: [1] 0.019 | [2] -0.001 | [3] -0.007 | [4] -0.041 | [5] 0.036 | [6] 0.002 | [7] -0.025 | [8] 0.015 | [9] 0.016 | [10] -0.014 | [11] 0.023 | [12] 0 | [13] -0.003 | [14] 0.064 | [15] -0.01 | [16] -0.045 | [17] -0.046 | [18] 0.057 | [19] 0.014 | [20] 0.014

UFM1 (UniProt P61960)
Sequence of UniProt P61960 (P61960 whole entry, looked up): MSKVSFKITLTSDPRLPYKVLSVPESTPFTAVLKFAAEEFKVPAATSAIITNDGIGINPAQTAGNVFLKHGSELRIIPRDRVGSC
inactive: [1] 0.059 | [2] 0.072 | [3] 0.008 | [4] -0.014 | [5] -0.003 | [6] -0.04 | [7] -0.007 | [8] -0.097 | [9] -0.038 | [10] 0.109 | [11] -0.249 | [12] -0.035 | [13] 0.039 | [14] 0.044 | [15] 0.047 | [16] 0.014 | [17] 0.491 | [18] -0.338 | [19] 0.016 | [20] 0.028

TPM3 isoform 2 (UniProt P06753)
inactive: [1] 0.03 | [2] -0.007 | [3] -0.02 | [4] 0.05 | [5] -0.034 | [6] -0.005 | [7] -0.019 | [8] -0.073 | [9] 0.002 | [10] -0.006 | [11] -0.052 | [12] -0.024 | [13] -0.016 | [14] -0.07 | [15] 0.007 | [16] 0.026 | [17] 0.196 | [18] -0.179 | [19] -0.009 | [20] 0.025

TERF2IP (UniProt Q9NYB0)
Sequence of UniProt Q9NYB0 (Q9NYB0 whole entry, looked up): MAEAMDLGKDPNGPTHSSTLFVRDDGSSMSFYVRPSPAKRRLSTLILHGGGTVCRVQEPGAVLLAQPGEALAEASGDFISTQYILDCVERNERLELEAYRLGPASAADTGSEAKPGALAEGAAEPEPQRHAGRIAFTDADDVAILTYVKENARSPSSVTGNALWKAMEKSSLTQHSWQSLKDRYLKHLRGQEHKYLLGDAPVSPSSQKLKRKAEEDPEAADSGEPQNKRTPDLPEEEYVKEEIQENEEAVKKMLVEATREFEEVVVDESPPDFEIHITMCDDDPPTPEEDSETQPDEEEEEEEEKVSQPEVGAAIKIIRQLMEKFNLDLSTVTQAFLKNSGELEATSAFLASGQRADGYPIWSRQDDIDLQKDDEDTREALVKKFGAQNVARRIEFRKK
active: [17] 0.269
inactive: [1] 0.02 | [2] -0.012 | [3] 0.025 | [4] -0.049 | [5] -0.047 | [6] 0.004 | [7] -0.004 | [8] -0.008 | [9] -0.005 | [10] 0.003 | [11] -0.009 | [12] -0.003 | [13] -0.006 | [14] 0.075 | [15] 0.022 | [16] -0.015 | [18] -0.152 | [19] -0.003 | [20] 0.008

TRIM23 (UniProt P36406)
Sequence of UniProt P36406 (P36406 whole entry, looked up): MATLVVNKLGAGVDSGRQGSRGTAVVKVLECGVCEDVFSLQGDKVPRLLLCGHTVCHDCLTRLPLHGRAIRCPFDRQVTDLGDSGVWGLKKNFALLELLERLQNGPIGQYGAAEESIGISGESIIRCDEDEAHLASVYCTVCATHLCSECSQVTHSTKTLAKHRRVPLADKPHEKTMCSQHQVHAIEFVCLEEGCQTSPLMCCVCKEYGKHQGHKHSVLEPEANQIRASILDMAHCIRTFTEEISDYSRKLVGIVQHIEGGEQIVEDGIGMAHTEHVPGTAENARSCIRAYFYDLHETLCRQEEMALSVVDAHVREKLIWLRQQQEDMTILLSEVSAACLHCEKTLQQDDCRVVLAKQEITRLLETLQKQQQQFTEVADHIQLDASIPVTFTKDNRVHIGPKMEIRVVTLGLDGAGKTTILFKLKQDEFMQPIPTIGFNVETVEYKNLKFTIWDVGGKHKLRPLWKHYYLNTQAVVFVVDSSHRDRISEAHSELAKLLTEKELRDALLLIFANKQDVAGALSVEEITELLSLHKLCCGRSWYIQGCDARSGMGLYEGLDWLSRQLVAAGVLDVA
inactive: [1] -0.031 | [2] 0.061 | [3] -0.102 | [4] -0.085 | [5] -0.056 | [6] 0.026 | [7] -0.065 | [8] 0.099 | [9] -0.22 | [10] -0.022 | [11] 0.077 | [12] -0.038 | [13] 0.119 | [14] 0.115 | [15] -0.03 | [16] 0.316 | [17] -0.28 | [18] 0.073 | [19] 0.096 | [20] 0.01

TPP2 (UniProt P29144)
inactive: [1] -0.018 | [2] -0.016 | [3] -0.002 | [4] 0.014 | [5] -0.012 | [6] -0.013 | [7] 0.003 | [8] 0.008 | [9] 0.012 | [10] 0.002 | [11] -0.015 | [12] 0.01 | [13] -0.024 | [14] -0.016 | [15] -0.023 | [16] 0.009 | [17] 0.025 | [18] -0.012 | [19] -0.016 | [20] -0.009

TBC1D8B (UniProt Q0IIM8)
Sequence of UniProt Q0IIM8 (Q0IIM8 whole entry, looked up): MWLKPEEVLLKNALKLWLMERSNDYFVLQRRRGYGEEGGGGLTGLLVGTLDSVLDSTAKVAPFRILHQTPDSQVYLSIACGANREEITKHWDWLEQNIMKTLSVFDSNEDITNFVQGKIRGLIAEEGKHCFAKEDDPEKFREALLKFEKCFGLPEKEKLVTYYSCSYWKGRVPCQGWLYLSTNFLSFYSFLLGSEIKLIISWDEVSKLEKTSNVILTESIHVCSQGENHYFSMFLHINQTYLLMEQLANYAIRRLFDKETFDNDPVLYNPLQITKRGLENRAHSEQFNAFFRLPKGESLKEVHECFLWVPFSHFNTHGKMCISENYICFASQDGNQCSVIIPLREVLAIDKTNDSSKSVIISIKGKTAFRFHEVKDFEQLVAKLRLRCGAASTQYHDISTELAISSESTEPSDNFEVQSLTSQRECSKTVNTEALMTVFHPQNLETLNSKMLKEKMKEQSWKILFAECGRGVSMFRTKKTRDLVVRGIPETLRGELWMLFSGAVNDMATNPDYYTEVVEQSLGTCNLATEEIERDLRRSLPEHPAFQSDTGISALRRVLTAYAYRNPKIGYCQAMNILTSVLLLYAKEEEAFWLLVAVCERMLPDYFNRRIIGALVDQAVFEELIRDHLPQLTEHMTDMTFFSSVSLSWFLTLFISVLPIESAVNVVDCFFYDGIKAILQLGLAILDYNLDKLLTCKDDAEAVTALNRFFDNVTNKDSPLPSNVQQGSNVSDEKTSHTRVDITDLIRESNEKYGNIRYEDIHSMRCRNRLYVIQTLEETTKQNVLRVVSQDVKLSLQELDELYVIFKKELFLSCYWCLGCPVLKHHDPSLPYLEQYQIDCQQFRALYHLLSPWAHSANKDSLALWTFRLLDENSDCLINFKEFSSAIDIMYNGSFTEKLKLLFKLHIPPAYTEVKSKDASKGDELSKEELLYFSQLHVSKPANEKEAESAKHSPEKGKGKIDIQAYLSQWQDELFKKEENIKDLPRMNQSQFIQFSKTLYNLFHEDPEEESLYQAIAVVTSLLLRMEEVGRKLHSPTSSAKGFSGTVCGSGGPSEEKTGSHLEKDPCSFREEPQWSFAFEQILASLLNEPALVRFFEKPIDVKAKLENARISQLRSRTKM
active: [17] -0.308
inactive: [1] 0.044 | [2] -0.039 | [3] -0.049 | [4] -0.017 | [5] 0.031 | [6] -0.072 | [7] 0.006 | [8] 0.016 | [9] -0.056 | [10] -0.051 | [11] -0.007 | [12] -0.025 | [13] 0.108 | [14] 0.096 | [15] 0.072 | [16] -0.024 | [18] 0.192 | [19] -0.047 | [20] -0.042

TUBGCP2 isoform 4 (UniProt Q9BSJ2)
Sequence of UniProt Q9BSJ2 (Q9BSJ2 whole entry, looked up): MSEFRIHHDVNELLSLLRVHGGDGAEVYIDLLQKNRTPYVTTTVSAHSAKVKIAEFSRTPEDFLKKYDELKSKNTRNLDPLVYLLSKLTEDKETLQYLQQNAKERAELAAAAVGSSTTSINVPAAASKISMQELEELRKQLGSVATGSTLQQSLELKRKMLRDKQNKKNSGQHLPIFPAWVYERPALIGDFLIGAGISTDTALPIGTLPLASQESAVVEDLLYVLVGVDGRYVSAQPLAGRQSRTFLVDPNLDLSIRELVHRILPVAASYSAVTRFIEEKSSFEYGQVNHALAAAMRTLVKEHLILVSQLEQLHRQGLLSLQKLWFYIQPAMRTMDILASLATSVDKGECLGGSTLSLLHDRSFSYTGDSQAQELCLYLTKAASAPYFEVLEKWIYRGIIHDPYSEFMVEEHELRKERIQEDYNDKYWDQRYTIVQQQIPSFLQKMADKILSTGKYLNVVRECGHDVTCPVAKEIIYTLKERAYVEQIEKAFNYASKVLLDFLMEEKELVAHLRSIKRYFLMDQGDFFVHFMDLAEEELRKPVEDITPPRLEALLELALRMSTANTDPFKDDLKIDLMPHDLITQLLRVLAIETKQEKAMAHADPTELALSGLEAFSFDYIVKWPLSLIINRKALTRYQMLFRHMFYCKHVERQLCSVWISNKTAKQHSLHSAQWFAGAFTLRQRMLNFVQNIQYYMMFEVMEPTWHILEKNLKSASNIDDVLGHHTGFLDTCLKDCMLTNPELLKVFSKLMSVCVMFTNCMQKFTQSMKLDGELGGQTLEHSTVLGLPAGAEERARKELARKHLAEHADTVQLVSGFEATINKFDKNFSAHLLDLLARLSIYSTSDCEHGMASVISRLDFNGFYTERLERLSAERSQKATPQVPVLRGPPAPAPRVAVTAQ
inactive: [1] -0.001 | [2] 0.042 | [3] -0.007 | [4] -0.016 | [5] -0.006 | [6] 0.011 | [7] -0.023 | [8] 0.035 | [9] 0.048 | [10] -0.017 | [11] 0.02 | [12] 0.01 | [13] 0.027 | [14] 0.001 | [15] -0.049 | [16] 0.021 | [17] 0.078 | [18] -0.064 | [19] -0.035 | [20] 0
